Only some compounds are listed: those with a hit (about 5.5% of all), similar ones and a draw of the others.
Gal4-VP16 FLuc: Gal4-VP16 reporter inhibition counter-screen; 3.5% of 310,000 active; Drosophila S2 Gal4-VP16 UAS-luciferase, luminescence, 20 h; Potency, µM (series often up to 53.6 µM), for the others: at the highest dose activity, negative = inhibition, actives largely listed as inhibitors; AID 2546;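 further: Gal4-VP16 expression switched on by copper sulfate through the metallothionein promoter; potency means the concentration at half of the fitted maximal effect; on the % scale 0 is the no-effect control and ±100 the full control effect; nearly all actives have a fitted effect of over 50% in size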
MBNL1-CUG inh: inhibitors of human MBNL1 binding to CUG repeat RNA | Q9NR56 | TR-FRET MBNL1-His/biotin-(CUG)12 binding, 665/545 ratio | Potency, µM (top dose mostly 57.5 µM), without a hit: top-dose activity change, negative = inhibition, most hits filed as inhibitors | 0.036% of 280,000 active | AID 2675; active means well fitted inhibition curve with a large enough effect in the signal ratio, with a control signal flat, not every such curve was filed as active; inconclusive means small, poorly fitted or top-dose-only effect, or effect the other way, or a change in a side signal; inactive means no such curve, though single readings can be large or run the other way; the % refers to the signal ratio; further: potency means the concentration at half of the fitted maximal effect; on the % scale 0 is the no-effect control and ±100 the full control effect
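TR-FRET between His-tagged MBNL1 and biotin-(CUG)12 RNA, detected with Tb anti-His antibody (0.055 ng/ul) and streptavidin-XL665 (5 nM), 60 min at room temperature. Compounds titrated 92 nM to 58 uM; 665/545 nm ratio normalized to buffer and complex controls.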
RORg inh: inhibitors of mouse ROR gamma transcriptional activity; AID 2551; Potency, µM (series often up to 53.6 µM), inactives show at the top dose activity change, negative = inhibition, usual class: inhibitors; Drosophila S2 Gal4-RORgamma UAS-luciferase reporter, 20 h; P51450; 5.4% of 310,000 active; further: potency means the concentration at half of the fitted maximal effect; on the % scale 0 is the no-effect control and ±100 the full control effect; nearly all actives have a fitted effect of over 60% in size
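In this cell-based reporter format, copper sulfate (700 uM final) drives Gal4–ROR gamma fusion expression from a metallothionein promoter in Drosophila Schneider cells; compounds preincubated 1 hr, reporter read after 20 hr at ambient temperature.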
CBFb RUNX1 block: inhibitors of human CBF-beta and RUNX1 interaction | Potency, µM (doses to about 59.8 µM), inactives show top-dose activity, negative = inhibition, most hits filed as inhibitors | Q01196+Q13951 | AlphaScreen CBFb-His/RUNX1-biotin binding, biochemical | 230,000 tested, under 10 active; further: % of control where 0% means no effect
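CBFb-His/RUNX1-biotin, 30 nM each, preincubated 20 min RT; compound 15 min RT; Ni + streptavidin beads 50 ng each, 90 min RT; AlphaScreen read.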
CtBP-E1A inh: blocks the CtBP interaction with E1A. AlphaScreen GST-E1A/His-CtBP binding, 1536-well; hits give low values. activity change, % (concentration not given with the values). 0.49% of 340,000 active. AID 651724; in the data active means activity change below about -65%; inconclusive means mostly about -30% to -63%; further: on the % scale 0 is the no-effect control and ±100 the full control effect
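Protein mix (5X: 125 nM each GST-E1A, His-CtBP) was incubated with pinned compound 2 h at 37 deg C in dark, in 50 mM Tris pH 8.0 buffer with 300 mM NaCl. Glutathione donor and nickel acceptor beads followed; AlphaScreen signal read after 1 h.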
Six1-Eya2 inh: Six1/Eya2 interaction inhibition; Q15475+O00167; AlphaScreen GST-Six1/His-Eya2 binding, biochemical; hits give low values; activity change, % (test concentration not listed); 0.56% of 360,000 active; AID 651725; in the data active means activity change below about -65%; inconclusive means mostly about -30% to -63%; further: on the % scale 0 is the no-effect control and ±100 the full control effect
Target sequence (O00167 whole entry, looked up): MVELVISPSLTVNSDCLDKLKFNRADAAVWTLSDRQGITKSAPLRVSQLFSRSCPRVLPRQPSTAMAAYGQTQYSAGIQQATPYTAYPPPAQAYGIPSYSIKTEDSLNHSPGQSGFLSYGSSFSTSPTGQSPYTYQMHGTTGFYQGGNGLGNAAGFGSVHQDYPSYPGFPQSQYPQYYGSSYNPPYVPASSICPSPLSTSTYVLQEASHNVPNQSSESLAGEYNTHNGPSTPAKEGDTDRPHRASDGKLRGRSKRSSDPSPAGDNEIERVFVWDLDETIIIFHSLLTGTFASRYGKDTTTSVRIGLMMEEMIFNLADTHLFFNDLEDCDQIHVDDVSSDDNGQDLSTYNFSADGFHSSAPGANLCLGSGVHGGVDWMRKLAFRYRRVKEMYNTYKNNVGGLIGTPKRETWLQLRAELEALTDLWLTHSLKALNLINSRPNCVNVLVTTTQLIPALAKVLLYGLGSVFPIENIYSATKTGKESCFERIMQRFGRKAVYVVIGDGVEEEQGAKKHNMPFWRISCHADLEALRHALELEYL
Target sequence (Q15475 whole entry, looked up): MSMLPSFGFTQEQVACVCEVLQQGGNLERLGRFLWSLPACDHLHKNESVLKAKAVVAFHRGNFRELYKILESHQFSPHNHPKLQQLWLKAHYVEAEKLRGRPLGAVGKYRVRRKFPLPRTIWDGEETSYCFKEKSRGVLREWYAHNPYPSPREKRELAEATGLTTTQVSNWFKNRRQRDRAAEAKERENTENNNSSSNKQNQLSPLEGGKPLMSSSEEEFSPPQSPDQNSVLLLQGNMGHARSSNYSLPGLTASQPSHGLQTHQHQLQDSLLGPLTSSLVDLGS
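GST-Six1 + His-Eya2 (5X stock: 250/500 nM); Tris pH 8.0, 300 mM NaCl, 0.05% BSA, 0.02% Tween 20; GSH donor/Ni acceptor beads; 1 h 37 °C dark; AlphaScreen readout.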
An asterisk follows results filed as active; ? = inconclusive; nt = no result given; ! = a repeat was not active; [ ] = dose if it differs, or a comment. Unless noted, the call rests on the fitted dose curve; in most records, active means well fitted curve in the direction sought with a large enough effect; inconclusive means small, poorly fitted or top-dose-only effect, or another doubt; inactive means no such curve, though single readings can be large; an effect the other way counts as inactive or inconclusive.

SMILES	Gal4-VP16 FLuc	MBNL1-CUG inh	RORg inh	CBFb RUNX1 block	CtBP-E1A inh	Six1-Eya2 inh
Cn1ccnc1C(=O)Cc1ccc([N+](=O)[O-])cc1	nt	nt	nt	nt	-85.4*	2.1
Cc1ccccc1-c1nc(NCCN2CCOCC2)c2ccccc2n1	-8.3%	nt	9.9%	nt	nt	nt
Cc1c(/C=N/NC(=O)c2ccc(O)cc2)c2ccccn2c1C(=O)c1ccc(F)cc1	-25.8%	10.2%	30.0%	15.6%	-78.3*	-70.4*
CC(=O)Nc1cccc(C(=O)/C=C/c2ccc(/C=C/C(=O)c3cccc(NC(C)=O)c3)cc2)c1	?	?	10µM*	-3.0%	nt	nt
N#CC1=C(S)N=C(N)C(c2nc(-c3ccccc3)cs2)C12CCCC2 (stereo unspecified)	-20.5%	9.4%	10µM*	-18.3%	-7.9	-18.1
Cc1cc(SCC(=O)OC/C(O)=C(\C#N)c2nc3ccccc3[nH]2)c(C)cc1Br	17.8µM*	15.1%	6.31µM*	2.7%	10.8	-2.9
CC(C)C[C@H](NC(=O)[C@H](CC(C)C)NC(=O)[C@H](CCC(N)=O)NC(=O)[C@H](CO)NC(=O)[C@@H]1CCCN1C(=O)[C@H](CO)NC(=O)[C@H](CO)NC(=O)[C@@H](NC(=O)[C@H](Cc1cnc[nH]1)NC(=O)[C@H](CCC(=O)O)NC(=O)[C@H](Cc1ccc(O)cc1)NC(=O)[C@H](CCCCN)NC(=O)[C@H](CCC(N)=O)NC(=O)[C@H](Cc1ccc(O)cc1)NC(=O)[C@H](CC(=O)O)NC(=O)[C@@H](NC(=O)[C@@H]1CCCN1C(=O)[C@H](CC(=O)O)NC(=O)[C@H](CC(N)=O)NC(=O)[C@H](CC(=O)O)NC(=O)CNC(=O)[C@H](CC(=O)O)NC(=O)[C@@H]1CCCN1C(=O)[C@H](CCC(N)=O)NC(=O)[C@H](Cc1ccc(O)cc1)NC(=O)[C@H](C)NC(=O)[C@H](Cc1c[nH]c2ccccc12)NC(=O)[C@H](Cc1ccccc1)NC(=O)[C@@H](NC(=O)[C@@H](N)CO)[C@@H](C)O)[C@@H](C)O)[C@@H](C)O)C(=O)N[C@@H](C)C(=O)N1CCC[C@H]1C(=O)NCC(=O)N[C@@H](CC(=O)O)C(=O)N[C@@H](Cc1ccc(O)cc1)C(=O)O	-9.0%	nt	-1.8%	12.4%	nt	nt
O=C(NC1=C(Nc2ccc(Cl)cc2)C(=O)c2ccccc2C1=O)c1ccccc1	?	?	14.1µM*	-13.4%	?	?
Cc1ccc2[nH]c3c(=O)n(CC(=O)NCc4ccco4)ncc3c2c1	-5.6%	6.8%	-5.1%	nt	nt	-19.2
O=S(=O)(c1ccc(NC(=S)N/N=C/c2ccc(N3CCOCC3)cc2)cc1)N1CCOCC1	6.31µM*	54.8%	?	-0.3%	-2.3	-11.9
Cc1cc2c(c(=O)o1)[C@H](O)[C@H]1O[C@@H]1C2=O	?	nt	?	13.6%[13.1 µM]	nt	nt
CC1(C)Cc2c(sc3[nH]c(=S)n(Cc4ccco4)c(=O)c23)CO1	1.41µM*	40.1%	1µM*	?	10.2	0.1
CCNC(=O)C1(C)CCN(C(=O)c2ccc(OC)cc2)C1 (stereo unspecified)	nt	nt	nt	nt	3.7	5.9
Cn1cccc1/C=N/NC(=O)c1sc2ccccc2c1Cl	3.16µM*	27.1%	0.447µM*	?	?	?
CCCCc1ccc(NC(=S)Nc2ccc(Nc3ccc(OC)cc3)cc2)cc1	1.58µM*	-6.4%	1.12µM*	-0.6%	?	?
C=CCN(C)NC(=S)Nc1ccccc1	10µM*	nt	5.01µM*	6.7%	-3.1	1.8
S=C(N/N=C/c1ccc(Cl)cc1)N1CCOCC1	1.78µM*	13.4%	0.355µM*	-20.7%	-28.4	-19.5
COc1cccc(Oc2cn[nH]c2-c2ccc(OC)cc2O)c1	12.6µM*	-3.5%	7.08µM*	-5.0%	-2.1	-3.2
O=C(N(c1ccccc1)c1ccccc1)N(c1ccccc1)c1ccccc1	2.3%	-15.4%	4.5%	12.5%	nt	-5.3
C/C(=N\NC(N)=O)C1(C)CCCCC1	-14.8%	7.9%	1.7%	-4.2%	6.3	6.8
O=C1OCCC1Sc1nnc(-c2cccnc2)n1-c1ccccc1F (stereo unspecified)	-13.2%	-3.6%	26.2%	1.2%	-17.8	3.1
Cc1ccc2cccc(NC(=S)NC(=O)c3ccnn3C)c2n1	?	36.4%	?	1.5%	-20.9	-9.0
O=C(O)CCC(=O)NNc1nc(-c2ccccc2)c2cc(Cl)ccc2n1	-12.1%	?	0.9%	nt	-2.5	0.0
O=S(=O)(c1cccc2c(Cl)cccc12)N1CCCNCC1	-13.7%	nt	-3.5%	9.7%	nt	nt
CCCN(CCC)C(=O)c1ccc2c(=O)n(Cc3ccco3)c(=S)[nH]c2c1	?	-0.6%	3.16µM*	-13.4%	nt	-6.9
SMILES	Gal4-VP16 FLuc	MBNL1-CUG inh	RORg inh	CBFb RUNX1 block	CtBP-E1A inh	Six1-Eya2 inh
Cc1cccnc1NC(=O)Nc1cccc(F)c1	nt	nt	nt	nt	-6.2	8.1
CC1(C(=O)NCc2cccc(C(F)(F)F)c2)CCN1CCc1ccccc1 (stereo unspecified)	nt	nt	nt	nt	9.0	4.7
CC(C)(C)NC(=S)NNC(=O)c1ccncc1	17.8µM*	-22.8%[11.5 µM]	1.12µM*	7.9%	3.8	3.3
Clc1ccccc1C(c1ccccc1)(c1ccccc1)n1ccnc1	?	-1.4%	6.31µM*!	2.2%	-5.6	-9.5
COCCOC(=O)c1c(NC(=O)COC(=O)c2ccc(C)o2)sc(C(N)=O)c1C	nt	nt	nt	nt	nt	1.0
CCC(C(=O)NC1CCCC1)n1c(-c2ccncc2)nc2ccccc21 (stereo unspecified)	nt	nt	nt	nt	2.6	8.4
CC(=O)NS(=O)(=O)c1ccc(NC(=O)c2ccc3c(c2)OCO3)cc1	0.0%	-16.9%	20µM*	nt	-14.8	-6.4
COc1cc(C(=O)Nc2nc(C)c(Cc3ccc4c(c3)OCO4)s2)cc(OC)c1OC	?	-14.9%	7.94µM*	0.5%	nt	-17.0
CC(=O)CSc1cc(-c2ccccc2)nc2ncnn12	15.8µM*	-7.9%	2.51µM*	5.6%	-2.5	24.8
C[C@@H](NC(=O)c1nc[nH]c1C(=O)N[C@@H](Cc1ccccc1)C(=O)OC(C)(C)C)c1ccccc1	7.08µM*	2.3%	3.98µM*	12.8%	nt	?
COCCNc1nc(-c2cccc(OC)c2)nc2ccccc12	3.0%	nt	0.6%	nt	nt	nt
COc1ccc(-c2nnc(SC)nc2-c2ccc(OC)c([N+](=O)[O-])c2)cc1[N+](=O)[O-]	nt	nt	nt	nt	-18.9	-18.2
O=C(CCl)N(c1ccccc1)c1ccccc1	?	-0.8%	14.1µM*	11.5%	0.3	-2.6
CCOc1ccccc1NC(C)C(=O)NC(=O)NC1CCCCC1 (stereo unspecified)	nt	nt	nt	nt	-14.2	-13.3
CNc1ncncc1-c1c(C)noc1C	-2.8%	nt	11.1%	nt	nt	nt
Cc1ccccc1NC(=S)NNC(=O)c1ccncc1	-4.1%	-2.0%	10µM*	1.4%	10.7	-3.1
CC(=NNC(=O)c1ccncc1)c1ccc(Cl)cc1Cl	nt	nt	nt	nt	1.8	0.5

Assay outcomes from PubChem.
